In ChEMBL document CHEMBL3988442, “University of Dundee, Small-Polar-MMV Screening Library” (2021):
For some of these results: Potency and affinity values are given separately.

Experiments:
Set-up in all cases: scale not given: direction of the effect not stated beside the values
[1] = target: Protein translocase subunit SecA (Escherichia coli (strain K12)) (UniProt P10408); experiment: Assay to Identify E. coli SecA ATPase Inhibitors; assay type: functional; settings: 30 µM
[2] = target: T1, Ubiquitin-activating enzyme e1, putative (Leishmania donovani (strain BPK282A1)) (UniProt E9BSI1); experiment: Leishmania donovani Ubiquitin Activating Enzyme (LdE1); assay type: functional; settings: 30 µM
T1 sequence (whole entry): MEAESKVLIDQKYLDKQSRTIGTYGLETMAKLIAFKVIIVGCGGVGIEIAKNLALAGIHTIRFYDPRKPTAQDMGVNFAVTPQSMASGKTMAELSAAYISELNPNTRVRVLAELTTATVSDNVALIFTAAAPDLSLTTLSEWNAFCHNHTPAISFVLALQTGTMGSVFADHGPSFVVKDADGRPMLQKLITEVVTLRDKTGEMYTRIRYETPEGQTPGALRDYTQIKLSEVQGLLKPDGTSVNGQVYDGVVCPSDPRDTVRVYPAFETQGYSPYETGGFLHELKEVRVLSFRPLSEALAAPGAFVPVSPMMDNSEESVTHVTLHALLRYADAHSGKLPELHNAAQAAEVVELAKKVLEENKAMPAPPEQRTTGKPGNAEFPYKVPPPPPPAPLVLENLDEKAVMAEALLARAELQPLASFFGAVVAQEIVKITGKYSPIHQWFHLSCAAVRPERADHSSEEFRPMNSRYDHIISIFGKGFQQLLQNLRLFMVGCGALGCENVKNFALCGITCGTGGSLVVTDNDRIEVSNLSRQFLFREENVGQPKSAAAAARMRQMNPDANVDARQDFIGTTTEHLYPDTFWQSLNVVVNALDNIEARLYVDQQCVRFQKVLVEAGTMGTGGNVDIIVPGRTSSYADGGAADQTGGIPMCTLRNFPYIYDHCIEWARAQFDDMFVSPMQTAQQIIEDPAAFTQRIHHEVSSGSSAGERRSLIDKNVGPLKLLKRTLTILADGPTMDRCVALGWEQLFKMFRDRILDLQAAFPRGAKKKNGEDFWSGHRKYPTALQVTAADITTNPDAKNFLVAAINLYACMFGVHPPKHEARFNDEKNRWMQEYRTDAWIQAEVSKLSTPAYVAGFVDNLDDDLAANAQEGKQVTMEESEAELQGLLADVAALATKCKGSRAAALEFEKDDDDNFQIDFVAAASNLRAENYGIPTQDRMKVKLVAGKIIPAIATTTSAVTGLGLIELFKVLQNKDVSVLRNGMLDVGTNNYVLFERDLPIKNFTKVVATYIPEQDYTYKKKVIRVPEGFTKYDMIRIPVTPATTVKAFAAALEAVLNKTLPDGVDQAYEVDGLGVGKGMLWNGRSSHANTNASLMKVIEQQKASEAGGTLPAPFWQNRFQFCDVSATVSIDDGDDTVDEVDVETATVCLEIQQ

[3] = target: AMP-activated protein kinase, AMPK (Homo sapiens) (UniProt P54646+O43741+P54619+Q9UGJ0+Q9Y478+Q13131+Q9UGI9); experiment: AMP-dependent Kinase enzyme assay. An in vitro enzyme assay that detects ADP turnover that is directly proportional to AMPK activity. This uses naive AMPK that is activated during the assay with MK-8722; assay type: functional; settings: 30 µM
[4] = target: Sialic acid-binding Ig-like lectin 9 (Homo sapiens) (UniProt Q9Y336); experiment: Hs-Siglec9 ALPHAscreen SOP 20170721; settings: 10 µM
Trypanosoma cruzi = experiment: Trypanosoma cruzi phosphomannomutase and mannose-1-phosphate guanylyltransferase assay; assay type: functional; settings: 10 µM
[5] = target: T2, Arginase-2, mitochondrial (Homo sapiens) (UniProt P78540); experiment: in vitro enzyme assay to detect the production of urea directly proportional to the activity of Arginase II; assay type: functional; settings: 33.3 µM; also: in the data most compounds retested in dose-response had high values
T2 sequence (whole entry): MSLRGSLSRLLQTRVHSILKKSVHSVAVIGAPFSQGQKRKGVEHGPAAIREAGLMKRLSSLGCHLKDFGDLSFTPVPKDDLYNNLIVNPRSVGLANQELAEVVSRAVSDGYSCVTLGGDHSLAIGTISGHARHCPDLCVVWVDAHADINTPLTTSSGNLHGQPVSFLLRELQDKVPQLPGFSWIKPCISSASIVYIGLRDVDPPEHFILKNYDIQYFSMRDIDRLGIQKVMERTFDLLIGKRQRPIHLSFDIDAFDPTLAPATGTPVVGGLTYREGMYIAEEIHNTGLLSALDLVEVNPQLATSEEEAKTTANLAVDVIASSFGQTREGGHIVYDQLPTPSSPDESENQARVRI

[6] = target: T3, Proteasome subunit beta (Trypanosoma cruzi) (UniProt O96673); experiment: Trypanosoma cruzi proteasome chymotrypsin-like activity (TcProtChymo) assay.; also: in the data most compounds retested in dose-response had high values; assay type: functional; settings: 9.37 µM
T3 sequence (whole entry): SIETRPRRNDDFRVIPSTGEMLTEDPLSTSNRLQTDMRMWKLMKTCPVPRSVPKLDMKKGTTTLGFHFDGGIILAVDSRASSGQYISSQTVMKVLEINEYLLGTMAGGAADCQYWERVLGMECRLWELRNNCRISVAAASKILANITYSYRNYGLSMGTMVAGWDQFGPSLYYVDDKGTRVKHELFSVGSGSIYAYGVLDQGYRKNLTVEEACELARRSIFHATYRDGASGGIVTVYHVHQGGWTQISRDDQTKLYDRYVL

Homo sapiens = species on record: Homo sapiens; experiment: To identify inhibition of the IFN signalling (Jak-Stat) pathway via expression of an eGFP reporter gene under the control of an IFN-stimulated response element (ISRE) containing MxA promoter.; assay type: functional; settings: 30 µM
[7] = target: T4, Tyrosyl-tRNA synthetase, putative (Trypanosoma cruzi (strain CL Brener)) (UniProt Q4DSP6); experiment: Trypanosoma cruzi tyrosyl tRNA synthetase (TcYRS) _High Tyrosine SOP; assay type: functional; settings: 30 µM; also: in the data most compounds retested in dose-response had high values
T4 sequence (whole entry): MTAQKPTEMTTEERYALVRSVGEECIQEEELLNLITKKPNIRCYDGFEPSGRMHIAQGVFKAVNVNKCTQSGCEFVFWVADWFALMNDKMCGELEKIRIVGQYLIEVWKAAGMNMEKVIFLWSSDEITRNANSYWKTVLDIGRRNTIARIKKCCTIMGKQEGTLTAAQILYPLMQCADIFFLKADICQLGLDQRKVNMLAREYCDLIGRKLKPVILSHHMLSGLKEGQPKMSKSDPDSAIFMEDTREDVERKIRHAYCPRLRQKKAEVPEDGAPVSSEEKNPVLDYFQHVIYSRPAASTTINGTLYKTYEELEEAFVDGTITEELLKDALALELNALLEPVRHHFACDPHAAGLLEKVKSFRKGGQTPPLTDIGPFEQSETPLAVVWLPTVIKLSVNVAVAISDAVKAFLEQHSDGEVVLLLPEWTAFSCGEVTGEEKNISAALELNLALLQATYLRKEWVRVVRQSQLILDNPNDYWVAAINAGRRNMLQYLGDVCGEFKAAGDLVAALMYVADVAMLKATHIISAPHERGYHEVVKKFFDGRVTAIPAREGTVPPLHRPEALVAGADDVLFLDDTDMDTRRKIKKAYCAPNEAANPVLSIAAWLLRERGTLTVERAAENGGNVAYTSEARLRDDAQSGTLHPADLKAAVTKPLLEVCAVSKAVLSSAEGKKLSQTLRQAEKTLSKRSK

[8] = target: T4, Tyrosyl-tRNA synthetase, putative (Trypanosoma cruzi (strain CL Brener)); experiment: Trypanosoma cruzi tyrosyl tRNA synthetase (TcYRS) SOP; assay type: functional; settings: 30 µM
[9] = target: Chromo domain-containing protein 1 (Saccharomyces cerevisiae (strain ATCC 204508 / S288c) (Baker's yeast)) (UniProt P32657); experiment: ScCHD-1 Enzyme Inhibition Assay; assay type: functional; settings: 30 µM; also: in the data most compounds retested in dose-response had high values
Chromo domain-containing protein 1 (Saccharomyces cerevisiae (strain ATCC 204508 / S288c) (Baker's yeast)), sequence (P32657 whole entry, the tested form may be a part): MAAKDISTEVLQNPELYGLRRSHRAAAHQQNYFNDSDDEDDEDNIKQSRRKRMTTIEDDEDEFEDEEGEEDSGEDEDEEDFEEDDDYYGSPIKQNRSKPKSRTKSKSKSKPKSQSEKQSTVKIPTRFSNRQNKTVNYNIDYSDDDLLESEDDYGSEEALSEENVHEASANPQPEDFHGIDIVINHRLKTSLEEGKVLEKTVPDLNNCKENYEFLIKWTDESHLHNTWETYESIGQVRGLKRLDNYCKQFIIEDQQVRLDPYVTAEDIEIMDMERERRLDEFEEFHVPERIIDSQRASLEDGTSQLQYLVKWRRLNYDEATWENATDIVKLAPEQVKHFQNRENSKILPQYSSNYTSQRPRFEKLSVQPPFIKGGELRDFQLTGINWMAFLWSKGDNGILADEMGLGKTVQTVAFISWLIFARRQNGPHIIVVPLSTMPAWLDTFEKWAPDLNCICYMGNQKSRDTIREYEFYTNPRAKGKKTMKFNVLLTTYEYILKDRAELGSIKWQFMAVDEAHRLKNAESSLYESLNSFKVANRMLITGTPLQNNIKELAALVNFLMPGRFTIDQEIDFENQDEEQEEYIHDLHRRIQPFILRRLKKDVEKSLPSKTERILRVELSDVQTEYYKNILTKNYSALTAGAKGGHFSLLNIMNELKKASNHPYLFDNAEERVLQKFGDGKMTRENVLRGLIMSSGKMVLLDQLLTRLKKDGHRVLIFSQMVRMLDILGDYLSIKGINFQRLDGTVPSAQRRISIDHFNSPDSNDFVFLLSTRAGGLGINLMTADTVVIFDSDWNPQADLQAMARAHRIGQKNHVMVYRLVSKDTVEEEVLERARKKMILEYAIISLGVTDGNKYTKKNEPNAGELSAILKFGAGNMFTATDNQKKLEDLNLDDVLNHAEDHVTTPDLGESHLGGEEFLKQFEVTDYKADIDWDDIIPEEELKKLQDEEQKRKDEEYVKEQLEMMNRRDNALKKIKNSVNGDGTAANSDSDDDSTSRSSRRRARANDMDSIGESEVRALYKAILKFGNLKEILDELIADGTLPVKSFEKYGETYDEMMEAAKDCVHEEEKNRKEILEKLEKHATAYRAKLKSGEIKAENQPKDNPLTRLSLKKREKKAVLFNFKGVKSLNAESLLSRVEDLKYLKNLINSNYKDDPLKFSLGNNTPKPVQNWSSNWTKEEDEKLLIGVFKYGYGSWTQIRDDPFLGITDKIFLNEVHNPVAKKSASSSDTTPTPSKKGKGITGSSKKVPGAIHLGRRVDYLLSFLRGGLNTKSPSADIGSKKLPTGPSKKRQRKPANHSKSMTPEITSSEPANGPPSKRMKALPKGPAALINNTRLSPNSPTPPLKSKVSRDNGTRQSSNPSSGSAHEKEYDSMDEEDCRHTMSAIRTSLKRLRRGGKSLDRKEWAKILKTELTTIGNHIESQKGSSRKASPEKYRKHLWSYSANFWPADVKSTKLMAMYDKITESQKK

Protein translocase subunit SecA (Escherichia coli (strain K12)), sequence (P10408 whole entry): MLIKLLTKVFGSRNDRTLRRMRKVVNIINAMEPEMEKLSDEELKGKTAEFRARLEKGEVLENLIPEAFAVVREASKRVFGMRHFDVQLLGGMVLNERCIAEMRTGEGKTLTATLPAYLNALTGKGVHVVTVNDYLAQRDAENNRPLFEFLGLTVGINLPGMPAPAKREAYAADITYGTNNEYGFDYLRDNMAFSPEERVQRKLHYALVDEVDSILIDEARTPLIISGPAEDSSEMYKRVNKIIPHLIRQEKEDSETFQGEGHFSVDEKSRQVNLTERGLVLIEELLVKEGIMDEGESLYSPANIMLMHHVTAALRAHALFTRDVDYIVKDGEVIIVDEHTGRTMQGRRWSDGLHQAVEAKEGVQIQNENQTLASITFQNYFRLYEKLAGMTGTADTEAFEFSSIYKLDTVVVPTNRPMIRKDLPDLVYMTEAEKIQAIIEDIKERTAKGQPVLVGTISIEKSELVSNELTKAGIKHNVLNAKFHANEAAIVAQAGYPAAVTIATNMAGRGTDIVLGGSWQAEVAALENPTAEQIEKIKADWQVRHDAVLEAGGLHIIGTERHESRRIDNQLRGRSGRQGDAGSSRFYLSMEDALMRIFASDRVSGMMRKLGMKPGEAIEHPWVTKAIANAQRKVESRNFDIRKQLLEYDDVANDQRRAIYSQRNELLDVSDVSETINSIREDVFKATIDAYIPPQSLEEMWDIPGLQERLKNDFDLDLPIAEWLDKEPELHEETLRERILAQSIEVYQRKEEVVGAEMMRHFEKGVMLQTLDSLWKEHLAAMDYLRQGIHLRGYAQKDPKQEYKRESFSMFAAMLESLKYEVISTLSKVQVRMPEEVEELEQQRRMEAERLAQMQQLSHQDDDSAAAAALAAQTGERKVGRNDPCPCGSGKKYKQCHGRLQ
Sialic acid-binding Ig-like lectin 9 (Homo sapiens), sequence (Q9Y336 whole entry): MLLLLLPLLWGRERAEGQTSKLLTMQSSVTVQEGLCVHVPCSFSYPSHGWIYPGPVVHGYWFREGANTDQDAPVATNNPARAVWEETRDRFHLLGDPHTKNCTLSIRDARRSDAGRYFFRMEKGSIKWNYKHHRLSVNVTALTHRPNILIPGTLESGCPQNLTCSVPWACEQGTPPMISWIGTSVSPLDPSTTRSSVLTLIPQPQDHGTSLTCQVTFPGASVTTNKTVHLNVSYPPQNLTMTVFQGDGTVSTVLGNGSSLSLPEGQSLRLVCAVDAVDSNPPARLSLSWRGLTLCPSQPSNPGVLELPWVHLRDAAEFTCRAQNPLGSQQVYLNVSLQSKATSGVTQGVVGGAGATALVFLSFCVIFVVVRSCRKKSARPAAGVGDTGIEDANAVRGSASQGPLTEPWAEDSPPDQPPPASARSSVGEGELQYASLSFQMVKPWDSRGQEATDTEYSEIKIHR

SMILES	Percent Effect [1] [%]	Percent Effect [2] [%]	Percent Effect [3] [%]	Percent Effect [4] [%]	Percent Effect (Trypanosoma cruzi) [%]	Percent Effect [5] [%]	Percent Effect [6] [%]	Percent Effect (Homo sapiens) [%]	Percent Effect [7] [%]	Percent Effect [8] [%]	Percent Effect [9] [%]
Cn1ccnc1CN1CCC2(CC1)CN(CC1CC1)C(=O)CO2	-1.66	0	7.96	-0.145	-0.296	-1.94	0.522	12.5	4.23	8.97	90.8
CC(C)(C)NC(=O)C1CSCN1S(=O)(=O)c1cccc(F)c1 (stereo unspecified)	1.74	8.22	-2.49	-2.56	-8.81	0.909	20.2	12.2	3.23	10	-1.73
CN(C(=O)Cn1nc(-c2ccc(F)cc2)ccc1=O)C1CCS(=O)(=O)C1 (stereo unspecified)	-7.39	10.5	7.4	10.6	1.85	-16.6	6.81	-4.86	3.19	7.79	-3.65
CC(Cn1cccn1)NC(=O)Nc1ccc(F)cc1 (stereo unspecified)	0.465	6.94	-0.867	-4.43	-5.15	1.77	22.1	9.63	1.05	0	-1.51
CN(Cc1cnn(C)c1)C(=O)NCc1csc(Br)c1	-1.72	16.2	10.9	-2.71	-8.08	2.77	14.7	17.1	-3.96	-1.22	-6.6
CCOCCC(=O)Nc1cccc(Oc2ccccn2)c1	-5.45	0	-0.587	2.14	0.487	2.37	0.288	-0.792	0	-5.2	6.72
Cc1nnc2n1CCN(Cc1ncc(-c3ccc(Cl)cc3)o1)C2	-5	-18.4	8.78	14.6	3.38	2.3	-0.167	7.71	5.39	7.32	-5.79
Cc1occc1C(=O)N1CCC2(CC1)NC(=O)CC2c1cnn(C)c1 (stereo unspecified)	-3.16	10.8	-0.0675	-1.75	1.86	7.33	9.41	-9.35	0	12.8	0.845
c1cnc(NCc2noc3c2CN(C2CCOCC2)CC3)nc1	-4.67	18.7	-2.09	-2.32	3.86	-46.8	15.7	-2.62	7.29	22.5	-7.21
CC(=O)N1CCCCC1c1cc(C(=O)N2CCOCC2)[nH]n1 (stereo unspecified)	-1.41	14.9	11	-1.29	-1.38	-0.232	6.86	2.98	5.38	14.3	-10.1
COc1cccc(S(=O)(=O)CCN2CCCN(C(C)=O)CC2)c1	-0.358	5.33	-1.44	13.1	6.13	24	1.22	18.5	1.64	6.17	-15.8
